The entries come from a sample that favours hits as a whole.
Cycloheximide cs: counter-screen hit for Shiga toxin inhibitors, cycloheximide; max response, %; cell reporter, cycloheximide protein synthesis inhibition counterscreen; actives 12% (n = 300,000); in the data active = max response mostly above about 13%, no sharp cut-off; inactive = mostly below about 14%; note: read at 38.3 µM for the half of the compounds with a filed dose; 0% is about no effect
LmPK inhibitor: LmPK (Leishmania mexicana) enzyme inhibition; Q27686; purified LmPK, Kinase-Glo ATP luminescence, 1 h; Potency, µM (series often up to 57.5 µM), without a hit: at the top dose activity change, negative = inhibition, hits mostly inhibitors; actives 0.37% (n = 290,000); note: potency is the fitted concentration of half-maximal effect; % is set by controls: 0 for no effect and ±100 for the full control effect
Target sequence (Q27686 whole entry, looked up): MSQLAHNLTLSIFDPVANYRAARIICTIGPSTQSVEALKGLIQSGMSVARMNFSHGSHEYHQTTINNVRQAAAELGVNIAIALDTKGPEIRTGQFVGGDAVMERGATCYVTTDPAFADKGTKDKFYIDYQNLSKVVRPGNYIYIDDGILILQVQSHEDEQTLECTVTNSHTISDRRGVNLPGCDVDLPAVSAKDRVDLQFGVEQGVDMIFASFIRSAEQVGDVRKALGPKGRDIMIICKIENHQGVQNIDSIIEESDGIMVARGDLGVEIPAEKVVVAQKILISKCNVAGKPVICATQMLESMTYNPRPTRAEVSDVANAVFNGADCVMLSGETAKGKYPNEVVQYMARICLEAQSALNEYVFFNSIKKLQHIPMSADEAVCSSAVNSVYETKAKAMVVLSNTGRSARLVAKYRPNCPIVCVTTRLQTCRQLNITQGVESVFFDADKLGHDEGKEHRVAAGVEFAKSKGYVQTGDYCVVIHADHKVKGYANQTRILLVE
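In 50 mM imidazole pH 7.2 with 7 mM MgCl2, LmPK (0.1 nM) turned over PEP (0.5 mM) and ADP (0.1 mM) for 1 h at room temperature. Luciferase read-out of ATP.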
Shiga inhibitor: blocks Shiga toxin action in Vero cells | Vero cells, Shiga toxin protein synthesis inhibition reporter | inhibition, % at 38.7 µM | actives 9.2% (n = 290,000); in the data active = inhibition mostly above about 28%, no sharp cut-off; inactive = mostly below about 43%; note: 0% is about no effect
Sm TGR inh: blocks Schistosoma mansoni thioredoxin glutathione reductase. Q962Y6. purified TGR, DTNB reduction, TNB absorbance 405 nm. Potency, µM (highest dose often 114 µM), for inactives: at the highest dose activity change, negative = inhibition, most hits filed as inhibitors. actives 3% (n = 360,000). AID 485364; note: potency is the fitted concentration of half-maximal effect; % is set by controls: 0 for no effect and ±100 for the full control effect; nearly all actives have a fitted effect of over 60% in size
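TGR 20 nM + NADPH 100 uM (dispensed conc.), cpd preinc 15 min RT; start with NADPH (500 uM addition) then DTNB (15 mM addition). Kinetic TNB absorbance, 405 nm filter. Four-parameter Hill fit across titration.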
TbPYK inhibitor: blocks Trypanosoma brucei pyruvate kinase | Q57TT1 | TbPYK enzyme, Kinase-Glo Plus ATP luminescence, 45 min | Potency, µM (series often up to 76.8 µM), without a hit: at the highest dose activity, negative = inhibition, most hits filed as inhibitors | actives 0.12% (n = 410,000) | AID 624173; note: potency is the fitted concentration of half-maximal effect; % is set by controls: 0 for no effect and ±100 for the full control effect; nearly all actives have a fitted effect of over 50% in size
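Luminescence from Kinase-Glo Plus, added after a 45-minute room-temperature reaction, served as the end-point read-out. The enzyme and substrate were preincubated with compound before ADP (130 uM final) initiated turnover. Concentration-effect curves came from normalized qHTS data.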
FBPA Giardia inh: inhibitors of Giardia lamblia fructose-1,6-bisphosphate aldolase. A8B2U2. purified Giardia FBPA. Potency, µM (highest dose often 59.6 µM), without a hit: at the top dose activity, negative = inhibition, hits mostly inhibitors. actives 0.71% (n = 290,000). AID 2451; note: potency is the fitted concentration of half-maximal effect; % is set by controls: 0 for no effect and ±100 for the full control effect; nearly all actives have a fitted effect of over 55% in size
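Giardia FBPA (40 nM reagent) was preincubated 10 min at RT with compound (up to 57.5 uM final), then substrate plus GAPDH/TPI/NAD/arsenate coupling system with diaphorase/resazurin was added; resorufin fluorescence (525/598 nm) was read after 20 min.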
* hit, by the source's call; ? = inconclusive; . = no result shown; + = active, no number; [ ] = dose if it differs, or a comment. Unless noted, calls come from the whole dose curve; as a rule, active = well fitted curve in the direction sought with a large enough effect; inconclusive = small, poorly fitted or top-dose-only effect, or another doubt; inactive = no such curve, though single readings can be large; an effect the other way counts as inactive or inconclusive.

SMILES | Cycloheximide cs | LmPK inhibitor | Shiga inhibitor | Sm TGR inh | TbPYK inhibitor | FBPA Giardia inh
COc1ccc(CNC(=O)c2ccc(N3CCCC3)c(NC(=O)NCc3ccc(F)cc3)c2)cc1 | . | . | . | -1% | -6% | .
O=C(CCCN1C(=O)/C(=C/c2ccccc2Cl)SC1=S)Nc1cccnc1 | 29* | -9% | 42* | 7% | 2% | .
COc1ccccc1C(=O)Nc1ccc(NC(=O)c2cccs2)cc1 | . | . | . | -1% | -6% | .
O=C(c1ccc2nc(-c3ccco3)c(-c3ccco3)nc2c1)N1CCN(c2ncccn2)CC1 | 4 | 1% | 9 | 10µM* | -12% | .
CC(=O)Nc1cc(C(=O)OCC(=O)c2ccccc2)ccc1C | 35* | 0% | + | 0% | 0% | 1%
Cc1cc(-c2n[nH]c(=S)n2Cc2ccco2)nn1C | -2 | ? | -9 | -15% | ? | -24%
Cn1nnnc1Sc1ncnc2scc(-c3ccc([N+](=O)[O-])cc3)c12 | . | . | . | ? | -11% | .
O=C(N/N=C/c1cccnc1)c1ccc2ccccc2c1O | 20* | -2% | 38* | -31% | -8% | .
O=C1CCCCC1(CCc1ccncc1)CCc1ccncc1 | . | . | . | . | 0% | .
CCOc1ccccc1NC(=O)C(CC(C)C)NS(=O)(=O)c1ccc2c(c1)CCN2C(C)=O (stereo not drawn) | . | . | . | 0% | 3% | .
N/C(=N\OC(=O)Nc1ccccc1)c1ncc([N+](=O)[O-])s1 | 28* | 6% | 44 | -22% | -16% | 0%
COC(=O)c1ccc(C#Cc2ccccc2)o1 | 56* | 2% | 31 | 4% | 3% | 0%
COc1ccc(C(=O)c2sc(Nc3ccccc3)nc2N)cc1 | 41* | 3% | 28 | -14% | -1% | 2%
Cc1cnc(NC(=O)Cc2ccc(Br)cc2)s1 | 2 | -5% | 2 | -7% | -13% | 4%
COC(=O)CCN(Cc1ccco1)S(=O)(=O)c1ccc(F)cc1Br | 8 | . | 22 | . | . | -7%
CCc1ccc(NCc2cc3ccc(OC)cc3n(CC(=O)Nc3ccc(F)cc3F)c2=O)cc1 | . | . | . | -2% | -4% | .
Cc1c(-c2ccccc2)nc(N)c(C#N)c1-c1ccco1 | -4 | 8% | 54 | 35µM* | 4% | -5%
Cc1nc2cc(C(=O)N3c4ccccc4CC3C)ccc2s1 (stereo not drawn) | 10 | -4% | 25 | 0% | 1% | -6%
Cc1ccc(Nc2c(-c3ccc(C)o3)nc3ncccn23)cc1 | 21* | 1% | 54* | 20µM* | -15% | 2%
CCN(c1ccc(NC(=O)COC(=O)c2ccc(C)s2)cc1)C(C)C | 19* | 2% | 9 | -17% | -21% | -2%
Cc1ccc2nc(Cl)c3nnnn3c2c1 | 0 | -4% | -3 | 1.4µM* | 0% | 11%
COc1ccc(OC)c(-c2noc(N3CCN(c4cc(C)ccc4C)CC3)n2)c1 | . | . | . | -2% | -2% | .
COc1ccc(-c2csc(N3N=C(C)C(C)C3=O)n2)cc1 (stereo not drawn) | 15* | -9% | 37 | -2% | 3% | -25%
O=C(CN1C(=O)S/C(=C\C=C\c2ccccc2)C1=O)Nc1ccc(O)cc1 | 72* | 5% | 65* | -18% | 0% | -1%
CC(=O)c1ccc(NC(=O)c2ccc3c(c2)nnn3C2CCCC2)cc1 | . | . | . | 8% | 0% | .
SMILES | Cycloheximide cs | LmPK inhibitor | Shiga inhibitor | Sm TGR inh | TbPYK inhibitor | FBPA Giardia inh
COc1cccc(-c2nnc3sc(CN4CCCCC4)cn23)c1 | . | . | . | 5% | 2% | .
Cc1occc1C(=O)NCc1cccs1 | -5 | -3% | 16 | -16% | -7% | 6%
Cc1ccc(N2C(=O)CC(Sc3nccc(C)n3)C2=O)cc1 (stereo not drawn) | -3 | 0% | 1 | ? | -3% | 5%
Nc1nc(=O)n(C2CC(O)C(CO)O2)cc1Cl (stereo not drawn) | . | . | . | . | 0% | .
Cc1cc(C)c(NC(=O)Cn2nnc3sc4c(c3c2=O)CCC(C(C)(C)C)C4)c(C)c1 (stereo not drawn) | . | . | . | -3% | 2% | .
Cn1nnc(NC(=S)NC(=O)c2cccc3c(Br)cccc23)n1 | 1 | 0% | -8 | -21% | 1% | ?
COc1cccc(CNC(=O)C2CCCN(c3nnc(-n4c(C)ccc4C)s3)C2)c1OC (stereo not drawn) | . | . | . | -18% | 4% | .
CC(C)C(c1nnnn1Cc1ccco1)N1CCC(C(N)=O)CC1 (stereo not drawn) | -3 | 7% | 2 | 45µM* | -10% | -5%
CCN(CC)S(=O)(=O)c1ccc2c(c1)N(CC(=O)N1CCN(c3cccc(Cl)c3)CC1)C(=O)CO2 | . | . | . | ? | -15% | .
O=C(C/C=N/OCc1ccc(Cl)cc1Cl)c1ccccc1 | 20* | 1% | 47 | 13% | -5% | 5%
O=C(CCC(=O)N1CCOCC1)NCCc1ccc(Cl)cc1Cl | 10 | 2% | -12 | 0% | 4% | 10%
C#C[C@]1(O)CCC2C3CCC4=Cc5oncc5C[C@@]4(C)C3CC[C@@]21C (stereo partly drawn) | . | . | . | . | . | 4%
COc1ccc(-n2c(CCC(=O)O)ccc2-c2ccc(F)cc2)c(OC)c1 | 10 | 4% | 20 | 45µM* | -4% | -8%
Cc1cc(-c2nnc(-c3ccccc3)c(-c3ccccc3)n2)c(C)o1 | -4 | 0% | -9 | 6.3µM* | 4% | -4%
COc1ccc(/C=N/NC(=O)c2ccn[nH]2)cc1COc1ccc(Cl)cc1 | 31* | 0% | 115 | -22% | 0% | -1%
CC[N+](C)(CC)CCC(c1ccccc1)C1CCCCC1 (stereo not drawn) | -1 | 1% | -5 | 18µM* | -1% | -8%
OC(CCN1CCCCC1)c1ccc(-c2ccccc2)cc1 (stereo not drawn) | 52* | 0% | 72* | 6% | -3% | 5%
Cc1ccc(OCCNC(=O)c2ccc(COc3ccccc3)o2)cc1 | . | . | . | 0% | 1% | .
COc1ccccc1CN(Cc1nc2ccccc2c(=O)[nH]1)C(=O)Nc1ccc(C)cc1 | 19* | 5% | 40 | 1% | 2% | -3%
CN(c1ccccc1)c1nccc(=O)[nH]1 | . | . | . | . | 2% | .
COc1ccc2nc(SCC(=O)NCc3ccc(F)cc3)[nH]c2c1 | -6 | -3% | 3 | 3% | 6% | .
COc1cc2cc(C)c(SCC(=O)N3CCN(C(=O)c4ccco4)CC3)nc2cc1OC | -4 | 2% | -4 | 18µM* | -3% | -3%
COc1ccc2c(c1)CC/C(=C/c1cc(OC)c(OC)c(OC)c1)C2=O | 6 | -5% | 30 | 1% | 7% | 0%
Cc1csc2c(N3CCCCC3)ncnc12 | 30* | 0% | 44 | 5% | -2% | 5%

Screening results as filed in PubChem.
